CtBP-E1A blk – inhibitors of CtBP/E1A interaction; 340,000 tested, 0.49% active; activity change, % (test concentration not listed); AlphaScreen GST-E1A/His-CtBP binding, 1536-well; active compounds read low; in the data active = activity change below about -65%; inconclusive = mostly about -30% to -63%
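In 5 uL wells, 23 nL compound meets equimolar GST-E1A and His-CtBP (5X stock 125 nM each) for 2 h, 37 °C. Beads (5X, 50 ug/mL) then 1 h, 37 °C, dark.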
TDP1 cell CPT – DT40-hTDP1 cell growth loss with CPT; 420,000 tested, 12% active; Potency, µM (series often up to 46.2 µM), without a hit: at the top dose activity change, negative = growth inhibition, most hits filed as inhibitors; chicken DT40 Tdp1-/-;hTDP1 cells + 20 nM CPT, ATP luminescence, 48 h; AID 686979; also: potency is read from the fitted curve at half-maximal effect; nearly all actives have a fitted effect of over 55% in size
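Cell growth measured by CellTiter-Glo luminescence after a minimum 48 h, 37 C compound exposure with 20 nM CPT in Tdp1-knockout DT40 cells stably expressing hTDP1, seeded 400/well; qHTS titration format.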
IL1B secr inh – blocks inflammasome-driven IL-1 beta release. activity change, % at 57.5 µM. 360,000 tested, 4.7% active. AID 743279. THP-1 LPS/ATP IL-1B secretion, AlphaLISA, 16 h; active compounds read low; in the data active = activity change below about -50%; inconclusive = mostly about -30% to -49%
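THP-1 cells pretreated 1 hr with compounds (up to 57.5 uM final), then stimulated with LPS (250 ng/mL final) plus ATP (1.25 mM final); secreted IL-1B measured by AlphaLISA after 16 hr, decreased signal indicating inhibition.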
Six1-Eya2 blk – inhibitors of human Six1/Eya2 interaction; Q15475+O00167; 360,000 tested, 0.56% active; AlphaScreen GST-Six1/His-Eya2 binding, biochemical; active compounds read low; activity change, % (concentration not given with the values); in the data active = activity change below about -65%; inconclusive = mostly about -30% to -63%
Target sequence (O00167 whole entry, looked up): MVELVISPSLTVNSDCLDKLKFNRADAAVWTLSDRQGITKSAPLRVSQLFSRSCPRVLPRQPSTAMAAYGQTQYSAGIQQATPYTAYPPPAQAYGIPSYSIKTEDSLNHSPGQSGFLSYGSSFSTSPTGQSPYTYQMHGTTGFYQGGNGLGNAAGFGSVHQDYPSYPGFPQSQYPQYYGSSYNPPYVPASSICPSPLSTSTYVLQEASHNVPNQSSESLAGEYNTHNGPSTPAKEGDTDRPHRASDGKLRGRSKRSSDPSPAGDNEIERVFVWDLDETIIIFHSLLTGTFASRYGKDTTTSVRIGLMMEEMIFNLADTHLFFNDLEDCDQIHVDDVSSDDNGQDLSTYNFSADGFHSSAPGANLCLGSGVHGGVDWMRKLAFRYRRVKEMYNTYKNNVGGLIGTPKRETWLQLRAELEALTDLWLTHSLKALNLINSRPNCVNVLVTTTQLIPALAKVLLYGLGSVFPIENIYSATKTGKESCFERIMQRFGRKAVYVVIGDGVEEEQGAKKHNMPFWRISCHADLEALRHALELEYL
Target sequence (Q15475 whole entry, looked up): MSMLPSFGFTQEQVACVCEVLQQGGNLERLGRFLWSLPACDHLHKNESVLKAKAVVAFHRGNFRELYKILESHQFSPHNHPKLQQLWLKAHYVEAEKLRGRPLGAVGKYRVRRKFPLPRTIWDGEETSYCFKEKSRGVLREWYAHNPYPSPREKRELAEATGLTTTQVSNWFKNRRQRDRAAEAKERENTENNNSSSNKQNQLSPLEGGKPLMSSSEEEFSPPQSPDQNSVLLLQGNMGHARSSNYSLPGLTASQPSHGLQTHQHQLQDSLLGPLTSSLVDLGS
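Homogeneous AlphaScreen proximity assay pairing GST-Six1 with His-tagged Eya2 (added as 5X mix: 250 nM and 500 nM) in 50 mM Tris pH 8.0, 300 mM NaCl, 1 mM TCEP. Glutathione donor and nickel acceptor beads; 1 h, 37 °C, dark.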
TDP1 inh – TDP1 (human) enzyme inhibition; Q9NUW8; recombinant TDP1, AlphaScreen DNA substrate cleavage; Potency, µM (doses to about 130 µM), for inactives: top-dose activity change, negative = inhibition, hits mostly inhibitors; 350,000 tested, 0.28% active; AID 485290; also: potency is read from the fitted curve at half-maximal effect; nearly all actives have a fitted effect of over 40% in size
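AlphaScreen read-out: signal falls as enzyme removes the 3' tyrosine-FITC from a 5'-biotinylated DNA oligo (15 nM, 5 min, RT). Enzyme was E. coli-made recombinant Tdp1 at 1 nM, exposed to compound for 15 min beforehand; beads 10 ug/ml, 10 min.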
DT40 TDP1 no CPT – qHTS for Inhibitors of human tyrosyl-DNA phosphodiesterase 1 (TDP1): qHTS in cells in absence of CPT. DT40 Tdp1-/- hTDP1 cells, no CPT, ATP luminescence, 48 h. Potency, µM (highest dose often 46.2 µM), for inactives: top-dose activity change, negative = growth inhibition, most hits filed as inhibitors. 420,000 tested, 15% active. AID 686978, 2013; also: potency is read from the fitted curve at half-maximal effect; nearly all actives have a fitted effect of over 55% in size
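Cells were dispensed at 400 per well, compounds added by pin tool, plates incubated ≥48 hr at 37 °C, then CellTiter-Glo added for 30 min at room temperature before luminescence reading. Line: DT40 Tdp1-/- complemented with hTDP1; camptothecin omitted.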
* hit, by the source's call; u = inconclusive; x = not tested or not shown; [ ] = remark or other dose. Rows were chosen to be rich in hits. Some 18% of all compounds tested hit in one or more screens of this group. Unless noted, calls follow the shape of the dose curve; as a rule, active = well fitted curve in the direction sought with a large enough effect; inconclusive = small, poorly fitted or top-dose-only effect, or another doubt; inactive = no such curve, though single readings can be large; an effect the other way counts as inactive or inconclusive. % is scaled to controls: 0 for no effect and ±100 for the full control effect.

SMILES	CtBP-E1A blk	TDP1 cell CPT	IL1B secr inh	Six1-Eya2 blk	TDP1 inh	DT40 TDP1 no CPT
Cc1cc(-c2ccccc2)nc2cc(C(=O)NCCCn3ccnc3)nn12	-0.7	5.0%	u	-5.8	0.0%	6.6%
Cc1nc(NC(=O)c2ccccc2)sc1-c1cc(C(=O)O)nn1Cc1ccccc1	-1.4	-0.3%	6.8	-2.7	x	-3.4%
COc1ccc(-n2c(C)cc(/C=N/Nc3nnc(C)n3N)c2C)cc1	-12.5	23.1µM*	-81.5*	-3.9	5.7%	16.4µM*
CCOc1ccc(NC(=O)c2nccnc2CO)cc1	-0.1	-18.4%	-10.7	0.1	-7.1%	-3.4%
CN(Cc1ccco1)c1ncnc2ccc(-c3ccoc3)cc12	x	18.4µM*	x	x	0.8%	u
Cc1cccc(-n2nnnc2SCC(=O)N(CC(C)C)c2c(N)n(CC(C)C)c(=O)[nH]c2=O)c1	10.9	10.5%	-1.7	-1.9	5.3%	-10.8%
Cc1ccc(S(=O)(=O)NCCc2ccncc2)cc1	4.9	u	-2.9	-2.6	6.8%	1.0%
COCCN(C(=O)CCN1C(=O)C2CC=CCC2C1=O)c1c(N)n(CC(C)C)c(=O)[nH]c1=O (stereo not drawn)	-2.8	10.9%	6.5	4.9	0.4%	16.3%
CN(C(=O)COc1ccc(Br)cc1Cl)C1CCCCC1	14.2	u	-52.2*	-12.5	-5.5%	u
CCOC(=O)C1CCCN(C(=O)COc2ccc(C(C)(C)C)cc2)CC1 (stereo not drawn)	5.8	20.6µM*	0.0	-0.4	x	14.6µM*
O=C(Cc1ccc([N+](=O)[O-])cc1)NCC1CCCO1 (stereo not drawn)	2.6	4.8%	-2.2	0.2	0.0%	0.5%
Cn1c(=O)c2c(ncn2CC(=O)Nc2ccc3c(c2)OCO3)n(C)c1=O	11.3	-13.1%	-1.6	-3.0	x	-6.5%
Oc1[nH]c2ccccc2c1N=Nc1nc(Nc2ccccc2)nc(N2CCOCC2)n1	x	-104.8%	u	1.9	-0.6%	1.84µM*
CCN(CC)S(=O)(=O)c1ccc2c(c1)nc(CCC(=O)Nc1cccc(C(F)(F)F)c1)n2CC	-0.9	29.1µM*	u	-6.3	2.0%	u
Cc1ccccc1Cn1c(-c2cccs2)nc2ccccc21	x	u	x	x	-2.5%	16.4µM*
CC1CCN(C(=O)COC(=O)c2ccc3c(c2)OCCO3)CC1	10.8	-2.8%	6.9	2.0	-0.4%	2.6%
COC(=O)[C@]12CCCCC=C1N(Cc1cccc3ccccc13)C(=O)[C@H](CC(=O)NCc1cccc(C(F)(F)F)c1)C2	-26.8	u	-73.1*	1.5	x	u
Cc1ccnc(NC(=O)CCC(=O)N(CC(=O)NCc2ccccc2)Cc2ccccc2)c1	-0.5	10.9%	11.0	0.0	9.2%	-25.7%
Cc1ccc(-c2nc3ccccc3[nH]2)cc1NC(=O)c1sc2cc(Cl)ccc2c1Cl	-3.1	8.2µM*	-0.1	1.0	1.4%	16.4µM*
Fc1ccc(NC(=S)N2CCc3ccccc3C2)c(F)c1	8.7	-12.2%	46.7	3.6	0.0%	-17.6%
NC(=S)C(c1ccccc1)c1ncc(C(F)(F)F)cc1Cl (stereo not drawn)	-6.7	-10.3%	-3.9	-1.5	x	6.5%
Cc1nc(SC2CC(=O)N(c3ccccc3)C2=O)nc2c1CCCC2 (stereo not drawn)	-2.4	u	9.4	-0.9	2.4%	-28.7%
COc1ccc(Cl)cc1NC(=O)CSc1nc2ccccc2nc1N1CCCCC1	x	u	x	x	-7.4%	20.6µM*
Cc1ccc(C(=O)NCCN(C)C)cc1C	8.0	0.1%	-8.1	2.7	2.8%	-13.4%
CCc1cccc(C)c1NC(=O)C1CC=CCC1C(=O)O (stereo not drawn)	-4.9	u	-0.4	2.4	u	20.6µM*
SMILES	CtBP-E1A blk	TDP1 cell CPT	IL1B secr inh	Six1-Eya2 blk	TDP1 inh	DT40 TDP1 no CPT
NC(=O)c1ccc2nc(NC(=O)c3ccc(N)cc3)sc2c1	17.0	u	90.3	15.1	79.4µM*	u
CCN(CC)S(=O)(=O)c1ccc(N2CCCC2)c(NC(=O)c2ccccc2OC)c1	-6.4	u	-2.3	-2.8	-0.6%	14.6µM*
COc1ccc(N2CC(NC(=O)C3CCCCC3)CC2=O)cc1OC (stereo not drawn)	x	-17.4%	x	x	-5.2%	11.5%
COc1ccc2cnnc(SCC(=O)Nc3ccccc3)c2c1OC	-14.0	-27.9%	-58.1*	-2.9	4.2%	u
COc1ccc(N(C)C(=O)Cn2cc(S(=O)(=O)N3CCN(c4ccccc4F)CC3)c3ccccc3c2=O)c(OC)c1	x	-28.1%	x	x	-2.5%	23.1µM*
CCCCN(CC)C(=O)Cn1nc(Cc2ccncc2)c2ccccc2c1=O	4.5	-10.4%	-21.4	0.9	x	0.6%
COc1ccc(Cl)cc1-c1n[nH]c(=S)o1	-0.7	u	16.0	16.4	10.9%	-24.0%
CCC(C)Oc1ccccc1C1CC(=O)NC2=C1C(=O)CCC2 (stereo not drawn)	-1.4	25.9µM*	60.9	-1.9	1.0%	u
Cn1cccc1/C=N/NC(=O)Cc1ccccc1	-17.9	-4.8%	-6.7	-7.6	x	-10.2%
CCOC(=O)C(NCCc1ccc(F)cc1)(NC(=O)CC)C(F)(F)F (stereo not drawn)	-0.4	5.7%	14.3	0.7	-3.1%	-8.1%
CC1CN(C(=O)c2cc(S(=O)(=O)N3CCCC3)ccc2Cl)CC(C)O1 (stereo not drawn)	4.8	-19.2%	45.2	0.3	1.7%	u
COCC(=O)N[C@H]1CC[C@@H](CC(=O)OC)O[C@@H]1CO	-4.4	2.2%	35.4	5.3	x	4.3%
CCOC(=O)c1cnc(SC)nc1Oc1cccc(NS(=O)(=O)c2ccc(C)cc2)c1	3.0	u	15.8	5.5	0.0%	16.4µM*
COC(=O)C1CN(C(=O)C(C)Oc2cccc(C)c2C)c2ccccc2O1 (stereo not drawn)	-4.3	4.9%	0.0	4.9	x	11.0%
CS(=O)(=O)c1ccc(Nc2nc(C(N)c3ccccc3Cl)cs2)cc1 (stereo not drawn)	0.0	u	24.3	0.0	x	u
COc1ccc(Cl)cc1NC(=O)CN(C)C(=O)c1sc2ccccc2c1Cl	-7.7	16.4µM*	-6.1	-3.5	0.3%	u
COc1ccc(-c2nc3cnc(N4CCNCC4)nc3n(CCc3ccccc3)c2=O)cc1	x	u	x	x	x	20.6µM*
C/C(=N\NC(=O)c1ccc(N2CCCC2=O)cc1)c1ccc(O)cc1O	0.0	4.61µM*	31.7	-26.6	1.2%	3.66µM*

Screening data from PubChem BioAssay.
